Results filed as inconclusive are left out. Activity calls are given as the source filed them. Unless noted, the call rests on the fitted dose curve; in most records, active means well fitted curve in the direction sought with a large enough effect; inconclusive means small, poorly fitted or top-dose-only effect, or another doubt; inactive means no such curve, though single readings can be large; an effect the other way counts as inactive or inconclusive.
Tests used:
[1] = qHTS to identify inhibitors of the type 1 interferon - major histocompatibility complex class I in skeletal muscle: primary screen against the NCATS Pharmaceutical Collection (AID 1347407);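 further: luminescence of HiBiT knocked into endogenous HLA-B as interferon-induced MHC class I level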
In short: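 Immortalized human myoblasts (C25cl48) with HiBiT knocked into endogenous HLA-B*08:01 were stimulated with 4.0 ng/ml IFN-beta and treated with compounds ([…] top 46 uM) for 24 hrs at 37 C. HiBiT lytic luminescence read.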

[2] = target: Protein phosphatase 1D (Homo sapiens) (UniProt O15297); assay: RapidFire Mass Spectrometry qHTS Assay for Modulators of WT P53-Induced Phosphatase 1 (WIP1) (AID 1347424);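 further: amount of dephosphorylated VEPPL-S-QETFS peptide product formed by WIP1; series mostly up to about 63 µM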
In short: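 Mass-spectrometric measurement of dephosphorylated peptide after a 5 min room-temperature reaction of 10 nM WIP1 with 2 uM phosphopeptide, following 1 h compound preincubation in 30 mM MgCl2 buffer.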

[3] = target: Protein phosphatase 1D (Homo sapiens) (UniProt O15297); assay: Rhodamine-PBP qHTS Assay for Modulators of WT P53-Induced Phosphatase 1 (WIP1) (AID 1347425)
In short: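 WIP1 (5 nM final) was preincubated with compound for 1 hour at room temperature. It then dephosphorylated 10 uM VEPPL-pS-QETFS peptide in Tris-HCl pH 7.5 with 30 mM MgCl2. Released Pi was detected by 10 uM Rh-PBP fluorescence (ex 525/em 598 nm) read at 1-min intervals for 11 min, as delta f1 - f0.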

[4] = Primary qHTS for inhibitors of La Crosse Virus (LACV) - induced cell death in SH-SY5Y cells (AID 1508616);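 further: top concentration of the series differs between compounds; higher means more rescue of cells from virus-induced death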
In short: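 SH-SY5Y, 6000 cells/well; cpd via pin tool in DMSO; LACV 0.01 MOI; 6 d 37C 5% CO2; ATPLite, 5 min RT; luminescence normalized to ±virus DMSO controls.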

[5] = target: Calcium and integrin-binding protein 1 (Homo sapiens) (UniProt Q99828); assay: Primary qHTS for Identification of Calcium Integrin Binding Protein 1 (CIB1) Competitor (AID 1508620);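 further: GST tagged CIB1 binding a fluorescein labelled alphaIIb integrin peptide tracer; top concentration of the series differs between compounds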
In short: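 Fluorescence polarization competition: CIB1-GST (1 uM final) preincubated with compound 15 min at room temperature, then FITC-labeled alphaIIb peptide (100 nM final) added for another 15 min. Polarization read at Ex 480/Em 540.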

[6] = Cell Viability qHTS for small molecule stabilizers of the endoplasmic reticulum resident proteome (AID 1508629); conditions: cell viability counter-screen, 100 nM thapsigargin for final 4 h;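 further: potency means the concentration at half of the fitted maximal effect; compound exposure about 46 h in total before the viability read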
[7] = A High-Content qHTS Against Drug Library for the Identification of Small Molecules that Inhibit DYT1 Early Onset Primary Dystonia-Associated Cell Pathology (AID 1645839; calls by dose curve; further: potency means the concentration at half of the fitted maximal effect)
In short: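 Induced EGFP-delE TorsinA cells are imaged after 48 h of compound treatment. Punctate fusion-protein distribution gives the %pathology value, while nuclei counts flag toxicity. Wild-type EGFP-hTOR1A cells define the normal pattern.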

[8] = target: Cytochrome P450 2D6 (Homo sapiens) (UniProt P10635); assay: Cytochrome P450 family 2 subfamily D member 6 (CYP2D6) small molecule antagonists: luciferase biochemical (cell-free) qHTS assay (AID 1645840; active means well fitted curve in the direction sought with a large enough effect in the repeat runs; an effect the other way counts as inactive or inconclusive; further: nearly all actives have a fitted effect of over 55% in size; further: potency means the concentration at half of the fitted maximal effect)
In short: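 P450-Glo CYP2D6 system: proluciferin substrate converted by enzyme to luciferin, read by luminescence proportional to activity. Enzyme-substrate mix with compound 10 min at room temperature, then NADPH regeneration 1 h before detection reagent.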

[9] = Primary qHTS for small molecule stabilizers of the endoplasmic reticulum resident proteome: Secreted ER Calcium Modulated Protein (SERCaMP) assay (AID 1508630)
In short: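 The SH-SY5Y reporter protocol was run at 3 concentrations up to 38.3 uM (primary) or 11 concentrations (follow-up): 16 h compound, 100 nM thapsigargin for 4 h, then extracellular luciferase luminescence.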

[10] = qHTS for inhibitors of adenylyl cyclases using a fission yeast platform: a pilot screen against the NCATS LOPAC library (AID 1347410)
In short: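 S. pombe CHP2027 (AC9-GNAS-PDE4D2) carrying PKA-repressed fbp1-GFP, incubated 18 h at 30C in EMM with LOPAC compounds at up to 57 uM. GFP gain-of-signal read by laser scanning cytometry; DMSO negative control.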

[11] = Validation qHTS assay for inhibitors of Activation Induced Cytidine Deaminase (AID): UDG Counterscreen signal (AID 1347427)
In short: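 Fluorescence at 560 nm excitation, 665 nm emission reports UDG signal after 250 mM NaOH (2x) addition and 30 min. Enzymes (AID 1 uM, UDG 2 U/mL, at 4/3x) preincubated 10 min with compound, then 4 h with 4x 250 nM DJC20/DJC23 substrate at room temperature.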

[12] = target: Single-stranded DNA cytosine deaminase (Homo sapiens) (UniProt Q9GZX7); assay: Validation qHTS assay for inhibitors of Activation Induced Cytidine Deaminase (AID): AID signal (AID 1347429)
In short: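 Steps: dispense AID with UDG; pin-transfer compound up to 114 uM final; add DJC20/DJC23 substrate and hold 4 hr at room temperature; add NaOH, hold 30 min; read FRET signal (540/590 nm).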

[13] = target: Calcium and integrin-binding protein 1 (Homo sapiens) (UniProt Q99828); assay: Validation qHTS for Identification of Calcium Integrin Binding protein 1 (CIB1) Competitor (AID 1508618)
In short: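 Fluorescence polarization with 1 uM CIB1-GST and 100 nM FITC-alphaIIb peptide in HEPES pH 7.4, NaCl, 5 mM CaCl2, Tween20. Compounds at up to 114 uM final, preincubated with protein 15 min; read after 15 min more at RT.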

Papain (Carica papaya) = Papain (Carica papaya) (UniProt P00784); assay: Primary qHTS assay for inhibitors of the protease papain (AID 1645873);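 further: papain turnover of Z-FR-AMC read as the AMC fluorescence gain over 10 min; series mostly up to about 50 µM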
[14] = Primary qHTS for inhibitors of nuclear receptor binding SET domain protein 2 (NSD2) in an isogenic RCH-ACV NSD2 p.E1099K mutant (9B) (AID 1645876); further: nearly all actives have a fitted effect of over 70% in size; further: potency means the concentration at half of the fitted maximal effect
[15] = target: Cytochrome P450 3A4 (Homo sapiens) (UniProt P08684); assay: Cytochrome P450 family 3 subfamily A member 4 (CYP3A4) small molecule antagonists: luciferase qHTS assay (AID 1645841; active means well fitted curve in the direction sought with a large enough effect in the repeat runs; an effect the other way counts as inactive or inconclusive; further: nearly all actives have a fitted effect of over 45% in size)
In short: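 P450-Glo CYP3A4 enzyme with proluciferin substrate was preincubated with DMSO-dissolved compounds for 10 min at room temperature. NADPH regeneration solution started a 1 h reaction. Detection reagent stopped it, and luminescence was read after 20 min.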

[16] = target: Cytochrome P450 2C9 (Homo sapiens) (UniProt P11712); assay: Cytochrome P450 family 2 subfamily C member 9 (CYP2C9) small molecule antagonists: luciferase biochemical (cell-free) qHTS assay (AID 1645842; active means well fitted curve in the direction sought with a large enough effect in the repeat runs; an effect the other way counts as inactive or inconclusive; further: nearly all actives have a fitted effect of over 55% in size; further: potency means the concentration at half of the fitted maximal effect)
In short: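 P450-Glo CYP2C9 system: proluciferin substrate with enzyme in mix containing 0.4% BSA, 10 min at room temperature, then NADPH regeneration solution added and incubated 1 h at 37C. Detection reagent stopped reaction; luminescence read after 20 min as RLU.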

Measured: Potency

Sequence of Calcium and integrin-binding protein 1 (Homo sapiens) (Q99828 whole entry, looked up): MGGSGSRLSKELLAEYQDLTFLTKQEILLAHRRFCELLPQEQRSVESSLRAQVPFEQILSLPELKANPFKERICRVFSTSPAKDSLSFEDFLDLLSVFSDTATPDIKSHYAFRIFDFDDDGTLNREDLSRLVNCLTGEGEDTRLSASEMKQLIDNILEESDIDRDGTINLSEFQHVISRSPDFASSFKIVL
Sequence of Cytochrome P450 2C9 (Homo sapiens) (P11712 whole entry, looked up): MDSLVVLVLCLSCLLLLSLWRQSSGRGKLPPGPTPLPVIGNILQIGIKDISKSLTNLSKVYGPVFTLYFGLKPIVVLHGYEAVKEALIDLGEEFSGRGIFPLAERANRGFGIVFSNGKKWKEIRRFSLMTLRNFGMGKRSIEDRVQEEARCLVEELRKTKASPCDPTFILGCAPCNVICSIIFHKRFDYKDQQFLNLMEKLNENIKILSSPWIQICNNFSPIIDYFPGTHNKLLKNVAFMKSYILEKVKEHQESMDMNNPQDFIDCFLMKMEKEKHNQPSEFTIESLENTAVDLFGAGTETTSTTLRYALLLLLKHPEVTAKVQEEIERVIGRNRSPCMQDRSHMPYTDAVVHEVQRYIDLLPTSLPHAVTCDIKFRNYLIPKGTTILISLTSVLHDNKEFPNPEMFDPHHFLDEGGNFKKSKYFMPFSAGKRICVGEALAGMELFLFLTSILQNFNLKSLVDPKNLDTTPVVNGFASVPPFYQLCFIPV
Sequence of Papain (Carica papaya) (P00784 whole entry, looked up, the tested form may be a part): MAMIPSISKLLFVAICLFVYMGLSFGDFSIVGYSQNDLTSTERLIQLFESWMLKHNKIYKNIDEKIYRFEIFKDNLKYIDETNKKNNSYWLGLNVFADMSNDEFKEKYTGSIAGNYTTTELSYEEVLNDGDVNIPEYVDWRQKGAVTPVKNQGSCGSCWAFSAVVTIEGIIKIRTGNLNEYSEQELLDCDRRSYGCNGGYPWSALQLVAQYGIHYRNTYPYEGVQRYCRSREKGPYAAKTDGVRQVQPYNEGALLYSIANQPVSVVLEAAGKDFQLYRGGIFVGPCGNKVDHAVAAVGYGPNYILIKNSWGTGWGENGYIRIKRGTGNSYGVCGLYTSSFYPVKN
Sequence of Single-stranded DNA cytosine deaminase (Homo sapiens) (Q9GZX7 whole entry, looked up): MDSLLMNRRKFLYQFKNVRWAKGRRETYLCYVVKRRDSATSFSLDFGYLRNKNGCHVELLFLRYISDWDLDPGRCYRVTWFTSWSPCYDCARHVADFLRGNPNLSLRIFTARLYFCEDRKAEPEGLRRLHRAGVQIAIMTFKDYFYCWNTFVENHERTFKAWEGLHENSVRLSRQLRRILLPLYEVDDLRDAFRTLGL
Sequence of Cytochrome P450 2D6 (Homo sapiens) (P10635 whole entry, looked up): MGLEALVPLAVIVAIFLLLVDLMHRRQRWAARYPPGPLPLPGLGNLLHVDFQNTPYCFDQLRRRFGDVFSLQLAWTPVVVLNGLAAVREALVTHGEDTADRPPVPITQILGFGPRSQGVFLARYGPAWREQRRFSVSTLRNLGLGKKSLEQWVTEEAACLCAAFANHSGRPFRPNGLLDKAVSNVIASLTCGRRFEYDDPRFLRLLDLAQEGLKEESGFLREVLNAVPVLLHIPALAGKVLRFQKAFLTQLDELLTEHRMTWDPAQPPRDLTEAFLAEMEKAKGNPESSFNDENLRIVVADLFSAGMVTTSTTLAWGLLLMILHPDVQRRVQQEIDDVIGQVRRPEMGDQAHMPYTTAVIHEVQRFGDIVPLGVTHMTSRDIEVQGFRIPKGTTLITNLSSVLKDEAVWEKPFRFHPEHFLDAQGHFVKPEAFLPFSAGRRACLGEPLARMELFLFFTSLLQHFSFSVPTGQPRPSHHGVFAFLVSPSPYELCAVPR
Sequence of Protein phosphatase 1D (Homo sapiens) (O15297 whole entry, looked up): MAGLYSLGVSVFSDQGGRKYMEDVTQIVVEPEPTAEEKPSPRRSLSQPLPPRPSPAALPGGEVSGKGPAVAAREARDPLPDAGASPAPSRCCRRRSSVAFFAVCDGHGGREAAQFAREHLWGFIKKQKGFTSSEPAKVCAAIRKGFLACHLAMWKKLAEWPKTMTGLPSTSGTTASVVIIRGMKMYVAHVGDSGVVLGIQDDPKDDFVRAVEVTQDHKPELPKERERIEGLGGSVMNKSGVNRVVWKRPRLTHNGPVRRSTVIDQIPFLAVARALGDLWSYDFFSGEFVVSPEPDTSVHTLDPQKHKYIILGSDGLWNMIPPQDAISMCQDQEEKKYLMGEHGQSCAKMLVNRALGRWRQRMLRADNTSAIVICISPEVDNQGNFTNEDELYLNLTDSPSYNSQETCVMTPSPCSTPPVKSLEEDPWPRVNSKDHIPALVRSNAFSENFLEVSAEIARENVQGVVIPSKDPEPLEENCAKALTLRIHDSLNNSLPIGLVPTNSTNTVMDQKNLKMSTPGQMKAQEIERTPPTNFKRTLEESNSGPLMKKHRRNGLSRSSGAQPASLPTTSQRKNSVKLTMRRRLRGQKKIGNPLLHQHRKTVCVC
Sequence of Cytochrome P450 3A4 (Homo sapiens) (P08684 whole entry, looked up): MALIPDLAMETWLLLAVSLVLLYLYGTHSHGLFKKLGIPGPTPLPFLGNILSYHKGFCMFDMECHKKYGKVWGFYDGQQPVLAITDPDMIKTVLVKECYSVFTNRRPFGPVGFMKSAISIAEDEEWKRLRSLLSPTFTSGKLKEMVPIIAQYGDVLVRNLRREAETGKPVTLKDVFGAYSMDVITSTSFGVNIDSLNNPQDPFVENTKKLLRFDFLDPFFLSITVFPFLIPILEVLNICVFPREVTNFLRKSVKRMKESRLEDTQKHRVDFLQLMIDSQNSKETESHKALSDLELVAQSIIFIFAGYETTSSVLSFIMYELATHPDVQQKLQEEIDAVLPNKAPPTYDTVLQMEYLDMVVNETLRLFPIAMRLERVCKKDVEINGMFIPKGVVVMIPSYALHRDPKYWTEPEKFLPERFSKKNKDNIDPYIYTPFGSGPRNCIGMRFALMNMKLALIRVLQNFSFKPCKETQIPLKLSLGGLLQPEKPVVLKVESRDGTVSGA

N=C1N=C(N)c2cc3ccccc3cc21
active: [6] 39.8 µM | [7] 35.5 µM | [8] 31.7 µM
inactive: [1] | [2] | [3] | [4] | [5]

O=C(O)Cc1ccc(-c2ccccc2)cc1
inactive: [1] | [2] | [3] | [4] | [9] | [7] | [8]

CC(N)C(=O)OC(C)(C)Cc1ccc(Cl)cc1 (stereo not drawn)
active: [8] 12.3 µM
not listed: [6] | [9] | [15] | [16]
inactive: all other assays above

CC(=O)SCC(CC(=O)c1ccc(C)cc1)C(=O)O (stereo not drawn)
inactive: [1] | [2] | [3] | [4] | [5] | [7] | [8]

CCOC(=O)c1ccccc1O
inactive: [1] | [2] | [3] | [4] | [5] | [7] | [8] | [15] | [14]

COc1ccnc2c1CCCCC2S(=O)c1nc2ccccc2[nH]1 (stereo not drawn)
inactive: [1] | [2] | [3] | [4] | [9] | [7] | [14]
active: [8] 0.347 µM | [16] 9.77 µM

CCCOC(=O)c1ccc(O)cc1
inactive: [1] | [2] | [3] | [4]

O=C(Nc1ccc(C(=O)O)c(O)c1)c1ccccc1
active: [8] 13.8 µM
inactive: [1] | [2] | [3] | [4] | [5] | [9] | [7] | [14]

c1ccc(CCNc2nc(-c3ccccc3)cs2)cc1
inactive: [1] | [2] | [3] | [4] | [5] | [9] | [7]
active: [8] 5.49 µM

CC(C(=O)O)c1ccc(C(=O)c2cccs2)cc1 (stereo not drawn)
active: [16] 7.76 µM
inactive: [1] | [2] | [3] | [4] | [5] | [9] | [7] | [8]

Cc1ccc(C(=O)c2ccc(CC(=O)O)n2C)cc1
inactive: [1] | [2] | [3] | [4] | [5] | [7] | [8] | [14]

O=C(O)/C=C\C(=O)O
inactive: [1] | [2] | [3] | [4] | [5] | [7] | [8] | [14]

Cc1c(C(=O)O)c(O)cc2c1C(=O)c1c(O)c([C@@H]3O[C@H](CO)[C@@H](O)[C@H](O)[C@H]3O)c(O)c(O)c1C2=O
inactive: [1] | [2] | [3] | [4] | [5] | [7] | [8]

CCCCCCOc1ccccc1C(N)=O
active: [16] 8.71 µM
inactive: [1] | [2] | [3] | [4] | [5] | [9] | [7]

CCC1C(=O)OCC1Cc1cncn1C (stereo not drawn)
not listed: [6] | [16]
inactive: all other assays above

CC(C)OC(=O)c1cc(C(=O)OC(C)C)cc([N+](=O)[O-])c1
active: [8] 3.73 µM
inactive: [1] | [2] | [3] | [4] | [5] | [7] | [14]

CN(C)CCn1nnnc1SCC1=C(C(=O)O)N2C(=O)[C@@H](NC(=O)Cc3csc(N)n3)[C@H]2SC1
inactive: [1] | [2] | [3] | [4] | [7] | [14]

O=C(CCN1CCN(CCO)CC1)N1c2ccccc2Sc2ccc(C(F)(F)F)cc21
inactive: [1] | [2] | [3] | [4] | [7] | [8] | [14]

CN(C)[C@@H]1C(=O)C(C(=O)NCN2CCCC2)=C(O)[C@@]2(O)C(=O)C3=C(O)c4c(O)cccc4[C@@](C)(O)C3C[C@@H]12 (stereo partly drawn)
inactive: [1] | [3] | [4] | [9] | [7] | [16]

O=C(OCc1ccccc1)c1ccccc1
inactive: [1] | [2] | [3] | [4] | [7] | [8] | [16] | [14]

CCCC(=O)OC[C@@H](OC(=O)CCC)[C@@H](OC(=O)CCC)[C@H](Cn1c2nc(=O)[nH]c(=O)c-2nc2cc(C)c(C)cc21)OC(=O)CCC
inactive: [1]
active: [8] 7.76 µM

O=C(O)c1ccccc1Nc1cccc(C(F)(F)F)c1
inactive: [1] | [4] | [8] | [16]

Nc1ccc(C(=O)O)c(O)c1
inactive: [1] | [2] | [3] | [4] | [7] | [8] | [16] | [14]

Nc1ccc([N+](=O)[O-])cc1O
inactive: [1] | [2] | [3] | [5]
active: [14] 6.86 µM

From PubChem BioAssay (NCATS)
